Tgondii IFNg: inhibitors of Toxoplasma gondii growth with IFN-gamma | activity change, negative = inhibition, % (test concentration not listed) | 3.8% of 69,000 active | Toxoplasma gondii growth in IFN-gamma-treated host cells; hits give low values; in the data active = activity change below about -70%, passing the limit was not always enough;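 also: host cells are HeLa cells infected with Toxoplasma gondii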
Active calls of the source: *; i = inactive; ! = not active in a repeat. The full list was thinned out, with hits kept by preference.

SMILES	Tgondii IFNg
Cc1ccc(C)c(C(NC(=O)Cc2c(C)noc2C)c2ccncc2)c1 (centres undefined)	9
C[C@H](CO)N1C[C@H](C)[C@@H](CN(C)C(=O)Nc2cccc(F)c2)Oc2cc(C#CC3(O)CCCC3)ccc2S1(=O)=O	-93*
CCOc1ccccc1-c1nc(Cc2noc(-c3cccnc3)n2)c(C)o1	-79*
CCOc1ccc(-c2nc3c(s2)CN(S(=O)(=O)c2ccccc2Cl)CC3)cc1	-89*
CCNC(=O)C1(Cc2ccc(-c3ccccc3F)cc2)CCN(Cc2cccnc2)CC1	-51
CCN1C(=O)CCc2cc(NC(=O)/C=C/c3ccccc3)ccc21	-83*
O=C(CC1NC(=O)N(C2CCCCC2)C1=O)Nc1cccc(CCc2ccncc2)c1 (centres undefined)	-41
Cc1cccc(-c2nnc(-c3nc(NCc4ccccc4)c4ccccc4n3)o2)c1	-107*
C[C@H]1CN([C@@H](C)CO)S(=O)(=O)c2ccc(C#CCC3CCCC3)cc2O[C@H]1CN(C)C(=O)c1cnccn1	-91*
C[C@H](CO)N1C[C@H](C)[C@H](CN(C)Cc2ccc(Cl)c(Cl)c2)Oc2ccc(NC(=O)C3CCCCC3)cc2CC1=O	-52
COc1ccc(C[C@H]2CN(C3CCOCC3)CC[C@H]2OCC2CC2)cc1	-8
O=C(NC12CC3CC(CC(C3)C1)C2)N1CCC2(CC1)Nc1ccccc1-n1cccc12	157
CC(C)c1ccc(OCCN(C)Cc2cc3n(n2)CCCNC3)cc1	-32
COCCCNc1c(C(=O)OC)c(=O)[nH]c2c(Cl)cccc12	10
O=C(c1ccncc1)N1CCc2c([nH]c3ccccc23)C1c1ccc(Cl)cc1 (centres undefined)	-88*
COc1cc(Cl)cc(CN2CCC(N)(C(=O)O)C2)c1OC (centres undefined)	9
CCN1c2cc(C)ccc2-n2cccc2C12CCN(C(=O)c1cc(OC)c(OC)c(OC)c1)CC2	-10
O=C(NCc1nc(-c2ccncc2)n[nH]1)Nc1ccccc1C(F)(F)F	-20
O=C(CN1CCNC1=O)NCc1ccc2sccc2c1	3
CCOc1ccc(-c2cc3c(=O)n(Cc4nc(-c5ccc(OCC)c(OC)c5)oc4C)ccn3n2)cc1	138
CN(c1ncccn1)C1COC2(CCN(C(=O)c3cccn3C)C2)C1 (centres undefined)	5
COc1ccc(OC)c(CN(C(=O)c2ccc(C)cc2)C2(C(=O)NCc3ccccc3)CCN(C(C)=O)CC2)c1	-4
CN(C(=O)c1ncn2c1CN(CC1CC1)S(=O)(=O)c1ccccc1-2)c1ccccc1	-105*
Cc1cc(=O)n(CC(=O)N2CCC(c3onc4c3CCCCC4)CC2)c2ccccc12	-1
CCN1c2cc(C)ccc2-n2cccc2C12CCN(C(=O)Nc1ccccc1C(F)(F)F)CC2	108
SMILES	Tgondii IFNg
Cc1cc(-c2onc(C)c2C(=O)Oc2ccc(Cl)cc2)no1	-30
CC(c1cccc(-c2ccc(C(=O)O)o2)c1)N(C)C (centres undefined)	-3
CCN(CCN1CCOCC1)Cc1cc2cc(C)ccc2[nH]c1=O	-5
O=C(Nc1cccc(F)c1)N1CCC2(CC1)Nc1cc(F)ccc1-n1cccc12	i
N#Cc1cccc(-c2ccc(C3[C@@H]4CN(Cc5ccccc5)C[C@H]3N4)cc2)c1 (some centres undefined)	-21
O=C(NC1CCCCC1)N1C[C@@H]2N[C@H](C1)C2c1ccc(-c2ccc(F)cc2)cc1 (some centres undefined)	-77*!
COC(=O)[C@@H]1C[C@H](NC(=O)c2cc(-c3ccccc3)nn2C)CN1C	6
COc1cccc(CNc2ncc(-c3ccncc3)c(-c3cccs3)n2)c1	-52
COc1cccc2ccc(N3CCC(O)(c4ccc(C)cn4)CC3)nc12	-45
CCc1nnc(NC(=O)CN2C[C@@H](C)N(Cc3ccco3)C[C@H]2C)s1	44
CNS(=O)(=O)c1ccc(F)c(C(=O)Nc2ccccc2CN2CCCC2)c1	3
CC1CCN(C(=O)c2csc(-c3ccc(N4CCCC4)nc3)n2)CC1	-47
Cn1ccc(NC(=O)NC(=O)c2c(F)cccc2F)n1	18
COCCN(C)c1ccc2ccc(C(=O)N(C)C)cn12	34
O=C(NC(c1ccccc1)c1ccccc1)c1ccc2c(c1)OCCO2	-10
CCc1ccc(NC(=O)Cn2c(=O)cc(-c3nc(C4CC4)no3)c3ccccc32)cc1	-20
Cc1ccc(-c2coc(-c3ccc(NC(=O)CC(C)C)cc3)n2)c(C)c1	-15
O=C(Cc1ccc2c(c1)CCCO2)NCc1ccccc1-n1ccnc1	13
Cc1ccc(NC(=O)c2c(O)c3cccnc3n(-c3cccc(F)c3)c2=O)c(C)c1	-33
Cc1cc(NC(=O)Cc2cccs2)ccc1NC(=O)c1ccco1	23
Cc1c(-c2ccccc2)nnn1-c1cc(Cl)cc(Cl)c1	52
CN(C)C(=O)N1CC2(CCOCC2)c2cc(NC(=O)C3CCC3)ccc21	7
COc1ccc2n[nH]c(CN(C)Cc3ccc(-n4cccn4)cc3)c2c1	40
Cc1c(C(=O)N2CCCCC2)sc2nc(C(F)(F)F)nn12	8
CCOC(=O)C1CCCN(C(=O)c2nc(-c3ccc(Cl)cc3)n3c2CCCCC3)C1 (centres undefined)	99
Cc1noc(C)c1NC(=O)Nc1ccc2c(c1)C(=O)N([C@H](C)CO)C[C@H](C)[C@H](CN(C)S(=O)(=O)c1cccs1)OCCCC[C@@H](C)O2	43
CCN(CC)c1ncnc2c1cnn2CC(=O)NCc1cccc(OC)c1	84
COc1ccc2c(c1)NC1(CCN(S(=O)(=O)c3ccc(CC(C)C)cc3)CC1)c1cccn1-2	9
CC(=O)[C@H]1CC[C@H]2[C@@H]3CC=C4C[C@@H](O)CC[C@]4(C)[C@H]3CC[C@]12C	-74*
CSCC[C@@H](CO)NC(=O)c1cn(-c2ccccc2)nn1	3

Source: PubChem (Broad Institute)
